Data from PubChem BioAssay AID1347426 (Functional Genomics Laboratory (NCATS/FGL), 2020).
The campaign covered roughly 31,000 sequences. About 1,400 (4.5%) were called active.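 The calls were made as follows: active = median seed-adjusted z-score above 1 or below -1; inactive = the rest.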 This excerpt belongs to a sample that is enriched for actives.

assay: Novel Modifiers of Survival Motor Neuron (SMN) Protein: Gene Identification via Genome-wide siRNA Screen; conditions: HEK293T SMN2-luciferase reporter, siRNA knockdown, 72 h; actives lie on both sides
From the text: Spinal muscular atrophy (SMA) is the most common neuromuscular autosomal recessive disorder and one of the leading genetic causes of infant death. SMA results from mutations inducing loss of function or deletion in the survival of motor neuron-1 gene (SMN1), leading to deficiency of the survival motor neuron (SMN) protein. Although a second nearly identical gene, SMN2, is retained in humans, its expression primarily produces an aberrantly spliced isoform that is largely unstable and quickly degraded. We performed a genome-wide RNAi screen using a cell-based reporter assay to identify genes and pathways that modulate SMN protein stability. The screen identified over 200 genes that led to the greatest increase or decrease in luciferase expression.
Using HEK293T cells stably expressing a luciferase reporter that combines the promoter and splicing based cassettes in tandem with the major portion of the native SMN2 cDNA with luciferase, we performed a genome-wide RNAi screen to identify modulators of SMN protein levels. Luciferase is expressed when full-length SMN protein is generated with luminescence signal proportional to SMN protein levels. Our luciferase-based reporter assay was used to screen Ambion Silencer Select Human Druggable Genome siRNA library (10418 genes, 3 unique siRNAs per gene) using lipid-based reverse transfection.
Briefly, 1 pmol of each siRNA was spotted to a well of a 384-well plate (Corning, Corning, NY) and 20 microL of serum-free DMEM containing […] of Lipofectamine RNAiMax (Life Technologies, Carlsbad, CA) was then added to each well. Transfected cells were maintained at 37 degrees C in 5% CO2 for 72 hours, 20 microL of ONE-Glo Reagent (Promega) was added to wells for luciferase quantification. Raw luminescence reads were normalized to Ambion(R) Silencer(R) Negative Control #2 siRNA, then log10 transformed. A robust statistical measure of median absolute deviation (MAD) to standardize siRNA activities from each screen. Common Seed Analysis was used to help prioritize clean hits as opposed to those appearing to arise from seed based off-target effects. Candidate modulators were defined as the genes having a MAD score greater than 1.0 or less than -1.0.

Sequence | median seed-adjusted z-score
CAUCAUUACUGUUGAGGGATT against CSRP2BP | -0.526 (inactive)
AGCAAUAACUCGUGUAGCATT against EFNA2 | -0.314 (inactive)
GCAACGUGAUCAAAGGUAUTT against GNA13 | 0 (inactive)
GAGUGUUCAGCAAACCGUATT against MED20 | -1.66 (active)
CUAAGAAUCUGCUUAGUAATT against CLDN5 | 0 (inactive)
GCAGUUCGGCAGUAUCUGUTT against PSMD6 | -1.03 (active)
CCAUGUUAGAAGCCCGGAATT against ZNF385D | -0.338 (inactive)
ACCACCAAAUGAAGAAUAATT against AKR7A3 | 0.455 (inactive)
GGAGGAUCUUGUACCCAGATT against PNKP | -0.0563 (inactive)
CAUGGGCUCUAUUACGCUUTT against SPEN | -1.69 (active)
GGGACAAGCUUGACAAGGUTT against TRIM62 | -0.000231 (inactive)
GGAUGAACCCAAUCCCAAUTT against UBE2A | 0.306 (inactive)
CCCUACCAACAUUAAGUAUTT against CLDN7 | 0.0208 (inactive)
CACUAUUCCCAGAUCUUUATT against SMAD5 | -0.701 (inactive)
GCACCUAUCUUGACCUGCUTT against CTSC | 0 (inactive)
GAAGGAGAAUGGUAUCACUTT against GPATCH4 | -0.519 (inactive)
AAACAAUGGUUUGUGCAAATT against UCRC | -0.93 (inactive)
CAUUCUGACCGUGAACAAUTT against CTRB1 | -0.214 (inactive)
UCUGGCUUAUUAUAACUAUTT against ACOT2 | 0.578 (inactive)
GGACAAGAUUGGUGGGUUATT against PEX1 | 0.227 (inactive)
GCCUGAGACCAAAAACAGATT against SLC2A9 | 0.216 (inactive)
GUUACUCACAUUUUCUUUATT against AKR7A3 | 0.455 (inactive)
CCACGGUGAUAACAGACAUTT against ALDH8A1 | 0.0628 (inactive)
CAUCAAAUAUGACAACUUUTT against GALNTL4 | 0 (inactive)
GAACUCAUCAAAAUGCACATT against KLF15 | -0.45 (inactive)
CAGCAACCAAUGAUAUAUATT against POLR2K | -3.72 (active)
CCACGCACAUACUAUCAAATT against HIVEP1 | 0.532 (inactive)
CACGGUCUGUUCUCAGAUUTT against MXD4 | 0.688 (inactive)
CACUUGCACAGAUACCCUUTT against COLEC12 | -1.04 (active)
CCUCGUCGAUCGUGCAUCUTT against ADRA2C | 0 (inactive)
